Laboratory results: the supplement of paper PMC11732987, “Enantioselective OTUD7B fragment discovery through chemoproteomics screening and high-throughput optimisation” (Communications Chemistry, 2025)

Legend:
Experiment in all cases: log2 ratio of Biotin-Ahx-Ub-VS probe labelling (fragment/DMSO); higher = less target engagement (more negative = stronger competition), active = hit call of the paper (q ≤ 0.05, log2 ratio ≤ -1)
Conditions in all cases: compound concentration: 200 uM; treatment time: 3 h
USP19 = molecular target: T1, USP19 (UniProt O94966)
T1 sequence (whole entry): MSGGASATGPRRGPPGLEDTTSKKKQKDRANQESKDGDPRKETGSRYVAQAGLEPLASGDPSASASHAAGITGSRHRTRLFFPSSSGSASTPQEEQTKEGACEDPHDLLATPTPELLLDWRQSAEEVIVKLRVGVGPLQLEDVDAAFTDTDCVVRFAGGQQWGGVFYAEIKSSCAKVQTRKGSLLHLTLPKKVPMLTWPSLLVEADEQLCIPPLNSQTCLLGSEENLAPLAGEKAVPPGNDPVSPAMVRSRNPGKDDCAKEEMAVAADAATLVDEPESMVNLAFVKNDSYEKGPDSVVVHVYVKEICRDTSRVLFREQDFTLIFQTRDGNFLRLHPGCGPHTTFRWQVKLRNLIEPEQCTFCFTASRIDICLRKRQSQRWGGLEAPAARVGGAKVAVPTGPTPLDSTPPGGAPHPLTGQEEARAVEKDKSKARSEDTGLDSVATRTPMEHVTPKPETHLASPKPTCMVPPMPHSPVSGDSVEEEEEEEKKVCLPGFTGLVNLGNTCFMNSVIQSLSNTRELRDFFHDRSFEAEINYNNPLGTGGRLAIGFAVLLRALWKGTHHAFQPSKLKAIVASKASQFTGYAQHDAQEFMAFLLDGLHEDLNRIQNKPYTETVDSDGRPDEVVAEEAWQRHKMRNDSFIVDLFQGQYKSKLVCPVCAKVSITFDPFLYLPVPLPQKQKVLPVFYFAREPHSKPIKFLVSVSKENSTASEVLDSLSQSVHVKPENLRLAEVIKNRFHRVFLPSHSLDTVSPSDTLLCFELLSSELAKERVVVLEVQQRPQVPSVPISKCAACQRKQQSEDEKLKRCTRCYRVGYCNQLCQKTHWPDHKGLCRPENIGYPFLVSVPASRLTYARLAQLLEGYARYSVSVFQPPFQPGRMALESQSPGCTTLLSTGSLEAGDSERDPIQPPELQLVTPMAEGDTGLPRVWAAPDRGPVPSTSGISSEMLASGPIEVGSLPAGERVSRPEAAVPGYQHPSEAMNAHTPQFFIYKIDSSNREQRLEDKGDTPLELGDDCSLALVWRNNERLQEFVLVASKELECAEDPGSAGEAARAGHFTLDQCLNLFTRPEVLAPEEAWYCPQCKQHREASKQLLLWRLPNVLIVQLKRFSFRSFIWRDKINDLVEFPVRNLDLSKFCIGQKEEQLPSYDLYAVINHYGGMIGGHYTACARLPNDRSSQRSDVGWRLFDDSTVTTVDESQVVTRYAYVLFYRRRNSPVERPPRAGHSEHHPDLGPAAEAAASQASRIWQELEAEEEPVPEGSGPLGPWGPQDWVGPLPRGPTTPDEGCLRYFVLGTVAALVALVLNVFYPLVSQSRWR
Summary of the method: (§1)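 HEK293T lysate, 495 µg per sample in Tris/CHAPS/IGEPAL buffer with protease inhibitors, was treated in triplicate with fragment at 200 µM or vehicle for 3 h and then with Biotin-Ahx-Ub-VS at 0.5 µM final for 1 h. Labelled DUBs were NeutrAvidin-enriched, digested with LysC and trypsin, and run by diaPASEF LC-MS/MS. Spectronaut label-free quantities were global-median-normalised, and values are average log2 fragment/vehicle ratios by unpaired t-test on proteins with ≥2 unique peptides.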

USP22 = molecular target: T2, USP22 (UniProt Q9UPT9)
T2 sequence (whole entry): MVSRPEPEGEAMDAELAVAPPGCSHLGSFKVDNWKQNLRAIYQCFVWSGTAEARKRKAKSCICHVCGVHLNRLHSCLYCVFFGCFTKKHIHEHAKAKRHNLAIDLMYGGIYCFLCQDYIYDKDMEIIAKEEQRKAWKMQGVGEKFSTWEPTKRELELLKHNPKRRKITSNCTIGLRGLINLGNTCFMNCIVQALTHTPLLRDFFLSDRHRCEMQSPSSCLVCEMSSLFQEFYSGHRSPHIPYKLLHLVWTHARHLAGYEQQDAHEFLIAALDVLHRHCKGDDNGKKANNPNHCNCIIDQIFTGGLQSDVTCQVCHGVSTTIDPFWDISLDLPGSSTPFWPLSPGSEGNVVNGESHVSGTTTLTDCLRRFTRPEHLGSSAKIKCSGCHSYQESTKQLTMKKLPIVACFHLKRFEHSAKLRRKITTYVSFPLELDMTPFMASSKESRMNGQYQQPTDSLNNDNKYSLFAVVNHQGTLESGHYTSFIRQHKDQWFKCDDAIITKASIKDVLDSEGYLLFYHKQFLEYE
Summary of the method: as §1

USP24 = USP24 (UniProt Q9UPU5)
Sequence of USP24 (Q9UPU5 whole entry): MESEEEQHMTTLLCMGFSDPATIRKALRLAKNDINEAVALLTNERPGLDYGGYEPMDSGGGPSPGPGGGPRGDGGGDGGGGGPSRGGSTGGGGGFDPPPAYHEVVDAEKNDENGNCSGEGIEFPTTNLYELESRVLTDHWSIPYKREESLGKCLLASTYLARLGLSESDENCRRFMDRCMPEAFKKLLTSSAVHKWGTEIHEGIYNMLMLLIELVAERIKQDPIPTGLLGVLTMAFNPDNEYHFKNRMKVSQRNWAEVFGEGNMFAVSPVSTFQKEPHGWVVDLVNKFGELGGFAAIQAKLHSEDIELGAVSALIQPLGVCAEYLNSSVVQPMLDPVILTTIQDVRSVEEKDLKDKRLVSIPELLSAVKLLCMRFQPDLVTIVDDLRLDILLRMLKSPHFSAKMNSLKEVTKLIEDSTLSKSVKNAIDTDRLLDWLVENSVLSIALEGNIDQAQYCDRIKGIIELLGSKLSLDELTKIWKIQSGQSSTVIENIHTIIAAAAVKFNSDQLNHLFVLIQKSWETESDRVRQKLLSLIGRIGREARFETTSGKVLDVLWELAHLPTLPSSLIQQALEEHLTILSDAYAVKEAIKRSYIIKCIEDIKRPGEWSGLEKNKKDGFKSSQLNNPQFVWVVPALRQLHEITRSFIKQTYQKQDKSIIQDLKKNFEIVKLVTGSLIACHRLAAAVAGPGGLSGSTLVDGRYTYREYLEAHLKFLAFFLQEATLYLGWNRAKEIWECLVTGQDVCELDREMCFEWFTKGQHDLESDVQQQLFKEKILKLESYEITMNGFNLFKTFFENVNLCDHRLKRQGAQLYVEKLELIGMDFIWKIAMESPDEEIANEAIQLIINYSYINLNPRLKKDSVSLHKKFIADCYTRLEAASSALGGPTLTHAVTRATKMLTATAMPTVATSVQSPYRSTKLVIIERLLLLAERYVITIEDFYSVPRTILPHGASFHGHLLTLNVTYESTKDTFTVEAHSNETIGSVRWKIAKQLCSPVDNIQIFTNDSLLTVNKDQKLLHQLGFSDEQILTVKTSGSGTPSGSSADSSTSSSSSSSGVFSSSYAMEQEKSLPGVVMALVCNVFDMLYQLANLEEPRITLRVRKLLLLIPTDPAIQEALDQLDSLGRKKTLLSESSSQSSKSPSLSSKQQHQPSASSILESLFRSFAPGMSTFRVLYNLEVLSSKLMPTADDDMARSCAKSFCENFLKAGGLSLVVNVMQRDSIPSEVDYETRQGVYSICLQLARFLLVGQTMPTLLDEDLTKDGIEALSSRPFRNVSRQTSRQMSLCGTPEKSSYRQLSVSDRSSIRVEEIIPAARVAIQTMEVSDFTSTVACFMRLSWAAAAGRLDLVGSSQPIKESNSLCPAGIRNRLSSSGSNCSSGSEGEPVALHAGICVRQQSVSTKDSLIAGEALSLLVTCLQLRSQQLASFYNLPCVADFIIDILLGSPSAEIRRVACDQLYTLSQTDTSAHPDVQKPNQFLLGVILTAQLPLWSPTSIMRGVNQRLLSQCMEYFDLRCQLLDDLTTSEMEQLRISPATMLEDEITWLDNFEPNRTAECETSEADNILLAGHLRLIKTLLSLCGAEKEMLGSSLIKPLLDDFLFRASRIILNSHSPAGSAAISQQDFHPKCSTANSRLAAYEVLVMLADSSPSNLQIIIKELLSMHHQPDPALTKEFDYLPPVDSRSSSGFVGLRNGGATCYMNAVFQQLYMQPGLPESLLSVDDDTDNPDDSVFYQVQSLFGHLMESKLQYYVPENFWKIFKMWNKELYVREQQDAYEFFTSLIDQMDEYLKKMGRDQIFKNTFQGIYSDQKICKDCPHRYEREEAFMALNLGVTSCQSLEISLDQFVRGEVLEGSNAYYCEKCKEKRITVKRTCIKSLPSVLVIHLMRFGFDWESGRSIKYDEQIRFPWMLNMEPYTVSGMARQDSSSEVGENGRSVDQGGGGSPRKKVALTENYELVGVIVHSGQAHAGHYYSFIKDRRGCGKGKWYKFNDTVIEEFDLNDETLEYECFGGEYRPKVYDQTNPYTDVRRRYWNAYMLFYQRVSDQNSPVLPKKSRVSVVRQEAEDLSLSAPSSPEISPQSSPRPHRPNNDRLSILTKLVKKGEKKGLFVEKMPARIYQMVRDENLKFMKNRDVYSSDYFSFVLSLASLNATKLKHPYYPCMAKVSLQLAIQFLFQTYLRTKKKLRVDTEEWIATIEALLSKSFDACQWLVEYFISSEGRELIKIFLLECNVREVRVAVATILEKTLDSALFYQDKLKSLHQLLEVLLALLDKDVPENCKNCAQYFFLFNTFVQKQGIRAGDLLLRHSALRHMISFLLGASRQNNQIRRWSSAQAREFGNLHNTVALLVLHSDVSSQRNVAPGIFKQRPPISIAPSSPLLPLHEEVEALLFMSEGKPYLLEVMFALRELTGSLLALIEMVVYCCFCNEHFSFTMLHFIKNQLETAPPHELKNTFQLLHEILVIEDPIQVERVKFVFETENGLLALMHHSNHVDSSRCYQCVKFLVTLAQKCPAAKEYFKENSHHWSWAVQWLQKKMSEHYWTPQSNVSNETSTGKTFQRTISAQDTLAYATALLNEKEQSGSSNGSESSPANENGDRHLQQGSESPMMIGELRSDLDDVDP
Summary of the method: as §1

USP25 = molecular target: T3, USP25 (UniProt Q9UHP3)
T3 sequence (whole entry): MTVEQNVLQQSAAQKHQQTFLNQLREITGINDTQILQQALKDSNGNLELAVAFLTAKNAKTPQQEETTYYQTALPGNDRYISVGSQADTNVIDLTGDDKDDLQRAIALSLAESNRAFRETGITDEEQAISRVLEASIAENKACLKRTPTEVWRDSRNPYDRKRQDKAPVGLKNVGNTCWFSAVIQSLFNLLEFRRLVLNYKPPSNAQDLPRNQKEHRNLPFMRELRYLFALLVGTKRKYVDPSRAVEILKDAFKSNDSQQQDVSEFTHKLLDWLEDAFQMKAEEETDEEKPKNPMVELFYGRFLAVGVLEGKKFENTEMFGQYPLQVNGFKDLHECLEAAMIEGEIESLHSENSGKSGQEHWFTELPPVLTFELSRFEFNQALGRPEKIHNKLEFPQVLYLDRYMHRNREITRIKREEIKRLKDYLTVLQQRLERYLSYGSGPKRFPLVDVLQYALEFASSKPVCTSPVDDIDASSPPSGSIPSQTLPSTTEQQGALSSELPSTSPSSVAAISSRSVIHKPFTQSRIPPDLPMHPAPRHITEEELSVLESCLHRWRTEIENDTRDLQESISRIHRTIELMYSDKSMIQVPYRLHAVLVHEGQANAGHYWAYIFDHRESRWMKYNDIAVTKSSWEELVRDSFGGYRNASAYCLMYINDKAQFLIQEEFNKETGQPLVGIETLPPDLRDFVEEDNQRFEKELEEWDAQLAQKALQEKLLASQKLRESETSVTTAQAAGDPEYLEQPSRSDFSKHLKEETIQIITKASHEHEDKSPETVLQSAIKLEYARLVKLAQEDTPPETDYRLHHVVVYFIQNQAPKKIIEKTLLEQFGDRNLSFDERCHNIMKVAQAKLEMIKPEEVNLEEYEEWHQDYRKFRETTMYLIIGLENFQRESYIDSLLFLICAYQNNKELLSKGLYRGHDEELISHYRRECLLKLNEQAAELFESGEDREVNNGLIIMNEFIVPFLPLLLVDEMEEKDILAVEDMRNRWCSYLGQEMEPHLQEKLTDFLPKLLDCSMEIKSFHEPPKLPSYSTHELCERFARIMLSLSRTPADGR
Summary of the method: as §1

USP28 = molecular target: T4, USP28 (UniProt Q96RU2)
T4 sequence (whole entry): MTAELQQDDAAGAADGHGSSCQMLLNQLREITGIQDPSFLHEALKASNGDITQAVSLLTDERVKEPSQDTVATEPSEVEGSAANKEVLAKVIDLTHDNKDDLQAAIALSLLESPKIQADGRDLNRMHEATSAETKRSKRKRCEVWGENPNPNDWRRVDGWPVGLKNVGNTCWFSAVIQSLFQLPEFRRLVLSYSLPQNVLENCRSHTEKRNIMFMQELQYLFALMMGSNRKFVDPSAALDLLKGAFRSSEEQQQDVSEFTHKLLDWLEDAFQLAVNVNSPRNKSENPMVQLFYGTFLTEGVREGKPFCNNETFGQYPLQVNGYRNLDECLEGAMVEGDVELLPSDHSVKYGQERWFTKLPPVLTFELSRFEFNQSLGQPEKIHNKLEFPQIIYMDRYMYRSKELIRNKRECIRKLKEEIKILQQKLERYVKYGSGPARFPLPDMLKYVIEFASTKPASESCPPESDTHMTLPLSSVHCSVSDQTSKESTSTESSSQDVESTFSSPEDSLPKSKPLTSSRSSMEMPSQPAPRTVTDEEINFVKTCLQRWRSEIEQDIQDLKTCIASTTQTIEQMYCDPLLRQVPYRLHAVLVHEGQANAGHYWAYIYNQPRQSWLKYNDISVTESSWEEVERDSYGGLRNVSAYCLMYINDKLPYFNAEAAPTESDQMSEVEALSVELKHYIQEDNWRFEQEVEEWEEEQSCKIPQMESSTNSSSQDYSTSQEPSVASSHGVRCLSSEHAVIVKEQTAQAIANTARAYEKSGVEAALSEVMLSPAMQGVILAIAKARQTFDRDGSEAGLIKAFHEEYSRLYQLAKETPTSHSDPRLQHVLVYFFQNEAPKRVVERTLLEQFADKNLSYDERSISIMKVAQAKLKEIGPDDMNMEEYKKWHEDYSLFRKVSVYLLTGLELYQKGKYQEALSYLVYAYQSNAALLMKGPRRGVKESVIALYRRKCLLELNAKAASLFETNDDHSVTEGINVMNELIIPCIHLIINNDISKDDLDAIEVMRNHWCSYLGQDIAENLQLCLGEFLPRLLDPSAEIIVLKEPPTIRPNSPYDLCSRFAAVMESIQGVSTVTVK
Summary of the method: as §1

Measured: log2 ratio of Biotin-Ahx-Ub-VS probe labelling

Cc1cc(C(=O)NC2CCN(C(=O)CCl)CC2)no1
inactive: USP19 -0.0463 | USP22 -0.208 | USP24 -0.225 | USP25 -0.417 | USP28 -0.353
